Measured values: PubChem BioAssay

Assay: COS7 lysate on small-molecule microarray, probe aHis, 635 nm (AID 1123);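 further: z-score combines 667nm fluorescence intensity with signal-to-noise per printed compound spot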
Settings: COS7 cell lysate, fluorescence, higher = more signal

SMILES	composite z-score
CC1CC/C=C\[C@H]2OC34C=CCN(C(C)(C)C)C(=O)[C@H]3N(CCCCCCO)C(=O)[C@@H]4C2C(=O)O1 (stereo partly specified)	0.178
C[C@@]1([C@@H](NC(=O)c2ccccc2)c2ccc(-c3ccccc3)cc2)C[C@H]1C1CCCCC1	0.121
COCCCNC(=O)[C@@]1(Cc2ccccc2N=[N+]=[N-])N=C(c2ccc(OCCCO)cc2)O[C@H]1c1ccccc1N=[N+]=[N-]	2.76
CCN(CC)c1ccc(N2CC=CC34O[C@@H]5/C=C\CCCOC(=O)C5[C@H]3C(=O)N(CCO)[C@@H]4C2=O)cc1 (stereo partly specified)	0.534
CC(C)(C)OC(=O)CC[C@]12N=C(c3ccc(OCCCO)cc3)O[C@H]1c1ccccc1N(CCS(=O)(=O)c1ccccc1)C2=O	2.48
CN1C(=O)C2C=CC(C(O)c3cccs3)N(Nc3ccccc3)C2C1=O (stereo unspecified)	1.87
O=C1O[C@H](c2ccccc2)[C@H](c2ccccc2)N2[C@H]1[C@@H](C(=O)O)[C@]1(C(=O)Nc3ccc(C#CC4=CCCCC4)cc31)[C@H]2c1ccccc1OCCO	2.06
COc1cc(OC)c(C(O)C2C=CC3C(=O)NC(=O)C3N2Nc2ccc(Cl)cc2Cl)cc1Br (stereo unspecified)	2.99
C=CC[C@]1(C(=O)NCCCOC)N=C(c2ccc(OCCCO)cc2)O[C@H]1c1ccccc1N=[N+]=[N-]	3.06
Cc1ccc(S[C@]2(C(=O)NCCN3CCOCC3)CC(=O)N(Cc3ccccc3Cl)[C@@H]2c2ccc(CO)cc2)cc1	0.776
Cc1ccc(S[C@]2(C(=O)NCC(C)C)CC(=O)N(Cc3cc(C(F)(F)F)cc(C(F)(F)F)c3)[C@@H]2c2ccc(CO)cc2I)cc1	0.234
